# Experimental data from PubChem BioAssay (NCATS).
# A number with no mark means an inactive call. Records with an inconclusive call do not appear. Entries that show only a call come without a potency. Activity calls are given as the source filed them. Unless noted, the call rests on the fitted dose curve; in most records, active means well fitted curve in the direction sought with a large enough effect; inconclusive means small, poorly fitted or top-dose-only effect, or another doubt; inactive means no such curve, though single readings can be large; an effect the other way counts as inactive or inconclusive.
# What was measured:
# [1] = target: Transient receptor potential cation channel subfamily V member 1 (Homo sapiens) (UniProt Q8NER1); assay: HTS Assay for Compounds that Act as Enhancers of the Vanilloid Receptor 1 (AID 488979)
# In short: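 TRPV1 cells loaded with Fluo-8 calcium dye; compound added and Ca2+ signal (ex 480/em 520 nm) followed 3 min, then capsaicin at EC20 added and read 2 more min to detect enhancement.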
# [2] = target: Thyrotropin receptor (Homo sapiens) (UniProt P16473); assay: qHTS Assay for Antagonists of the Thyroid Stimulating Hormone Receptor (AID 488980); further: series mostly up to about 58 µM
# In short: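 TSHR-HEK293 cells; 70 uM RO 20-1724 PDE inhibitor; compound + EC80 TSH (4 nM final); anti-cAMP cryptate antibody/cAMP-d2 in lysis buffer, 30 min RT; HTRF 665/620 nm read.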
# [3] = target: D(1A) dopamine receptor (Homo sapiens) (UniProt P21728); assay: HTS Assay for Allosteric Agonists of the Human D1 Dopamine Receptor: Primary Screen for Agonists (AID 488981); further: potency means the concentration at half of the fitted maximal effect
# In short: (§1)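 Tetracycline-induced HEK293 Trex D1 cells with forced coupling to calcium, loaded with no-wash calcium dye; kinetic fluorescence read 180 s after compound addition for agonism, then a further 180 s after an EC20 dopamine challenge for potentiation.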
# [4] = target: D(1A) dopamine receptor (Homo sapiens) (UniProt P21728); assay: HTS Assay for Allosteric Agonists of the Human D1 Dopamine Receptor: Primary Screen for Potentiators (AID 488982); further: potency means the concentration at half of the fitted maximal effect
# In short: as §1
# [5] = target: D(1A) dopamine receptor (Homo sapiens) (UniProt P21728); assay: HTS Assay for Allosteric Agonists of the Human D1 Dopamine Receptor: Primary Screen for Antagonists (AID 488983);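 further: calcium flux response to an EC80 dopamine challenge measured with no-wash dye; nearly all actives have a fitted effect of over 65% in size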
# In short: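 Tetracycline-induced HEK293 T-REx D1 line, force-coupled to calcium flux, read with no-wash calcium dye. Compound added after 10 s baseline, read 180 s for agonism, then EC80 dopamine added and read a further 180 s.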
# [6] = Validation screen for small molecules that induce genotoxicity in human embryonic kidney (HEK293T) cells expressing luciferase-tagged ELG1 (AID 493106)
# In short: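 HEK293T cells expressing luciferase-tagged ELG1, 2,000 cells/well, exposed to compound 16 hr at 37 °C, 5% CO2. Luciferase read after ONE-Glo, 30 min at room temperature; increased signal indicates genetic stress.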
# [7] = target: ATPase family AAA domain-containing protein 5 (Homo sapiens) (UniProt Q96QE3); assay: Validation screen for small molecules that inhibit ELG1-dependent DNA repair in human embryonic kidney (HEK293T) cells expressing luciferase-tagged ELG1 (AID 493107);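 further: cells co-treated with the DNA-damaging agent 5-fluorouridine alongside compound; series mostly up to about 46 µM; inhibitors lower the ELG1-luciferase luminescence signal; nearly all actives have a fitted effect of over 70% in size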
# In short: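 HEK293T cells expressing luciferase-tagged ELG1, 2,000 per well, treated with 5-fluorouridine plus compound for 16 h at 37 C. ONE-Glo luminescence after 30 min at room temperature reports ELG1 reporter level.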
# [8] = target: Thyrotropin-releasing hormone receptor (Homo sapiens) (UniProt P34981); assay: qHTS for Small Molecule Agonists and Allosteric Enhancers of Human TRH Receptor: Validation Screen for Agonists (AID 493127;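 active means calcium activation more than 3 SD above the typical response in the agonist read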); settings: TRH receptor agonist cell assay; at 2 µM; hits give high values
# In short: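 TRHR cells loaded with fluo-8 calcium dye; FDSS kinetic fluorescence (Ex 480/Em 530) read at 1 s/cycle after 23 nL compound addition. Agonist-mode calcium response recorded before the 10 nM TRH (EC20) addition.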
# Thyrotropin receptor (Homo sapiens), sequence (P16473 whole entry, looked up): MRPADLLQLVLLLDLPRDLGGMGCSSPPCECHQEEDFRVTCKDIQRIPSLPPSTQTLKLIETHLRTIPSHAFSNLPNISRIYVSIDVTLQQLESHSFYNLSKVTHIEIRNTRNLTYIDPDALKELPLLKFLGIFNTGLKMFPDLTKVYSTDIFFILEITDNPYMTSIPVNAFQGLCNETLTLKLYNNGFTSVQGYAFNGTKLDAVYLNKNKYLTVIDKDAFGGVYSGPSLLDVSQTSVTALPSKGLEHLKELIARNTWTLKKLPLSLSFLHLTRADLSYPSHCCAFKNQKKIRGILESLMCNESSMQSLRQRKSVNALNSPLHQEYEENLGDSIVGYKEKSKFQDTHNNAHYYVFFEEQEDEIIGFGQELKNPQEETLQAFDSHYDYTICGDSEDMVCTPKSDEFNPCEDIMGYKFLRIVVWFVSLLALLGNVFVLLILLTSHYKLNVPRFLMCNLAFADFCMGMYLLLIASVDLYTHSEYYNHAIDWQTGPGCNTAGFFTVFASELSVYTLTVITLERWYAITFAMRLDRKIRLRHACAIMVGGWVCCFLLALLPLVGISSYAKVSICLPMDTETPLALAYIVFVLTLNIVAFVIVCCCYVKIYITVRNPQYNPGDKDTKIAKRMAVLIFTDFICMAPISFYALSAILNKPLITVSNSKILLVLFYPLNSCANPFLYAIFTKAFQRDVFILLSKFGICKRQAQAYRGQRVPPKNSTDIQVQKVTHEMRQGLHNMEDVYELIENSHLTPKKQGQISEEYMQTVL
# Thyrotropin-releasing hormone receptor (Homo sapiens), sequence (P34981 whole entry, looked up): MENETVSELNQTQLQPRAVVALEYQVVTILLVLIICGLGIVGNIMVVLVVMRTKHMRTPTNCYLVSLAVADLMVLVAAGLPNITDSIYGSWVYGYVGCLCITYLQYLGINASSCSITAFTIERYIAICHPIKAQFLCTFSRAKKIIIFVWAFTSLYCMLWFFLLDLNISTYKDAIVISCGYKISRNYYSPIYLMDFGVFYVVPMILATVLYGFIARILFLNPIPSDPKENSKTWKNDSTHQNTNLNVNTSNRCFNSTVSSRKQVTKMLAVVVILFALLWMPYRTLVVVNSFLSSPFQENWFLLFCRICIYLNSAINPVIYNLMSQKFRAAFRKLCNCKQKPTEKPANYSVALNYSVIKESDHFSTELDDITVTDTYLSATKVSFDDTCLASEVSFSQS
# ATPase family AAA domain-containing protein 5 (Homo sapiens), sequence (Q96QE3 whole entry, looked up, the tested form may be a part): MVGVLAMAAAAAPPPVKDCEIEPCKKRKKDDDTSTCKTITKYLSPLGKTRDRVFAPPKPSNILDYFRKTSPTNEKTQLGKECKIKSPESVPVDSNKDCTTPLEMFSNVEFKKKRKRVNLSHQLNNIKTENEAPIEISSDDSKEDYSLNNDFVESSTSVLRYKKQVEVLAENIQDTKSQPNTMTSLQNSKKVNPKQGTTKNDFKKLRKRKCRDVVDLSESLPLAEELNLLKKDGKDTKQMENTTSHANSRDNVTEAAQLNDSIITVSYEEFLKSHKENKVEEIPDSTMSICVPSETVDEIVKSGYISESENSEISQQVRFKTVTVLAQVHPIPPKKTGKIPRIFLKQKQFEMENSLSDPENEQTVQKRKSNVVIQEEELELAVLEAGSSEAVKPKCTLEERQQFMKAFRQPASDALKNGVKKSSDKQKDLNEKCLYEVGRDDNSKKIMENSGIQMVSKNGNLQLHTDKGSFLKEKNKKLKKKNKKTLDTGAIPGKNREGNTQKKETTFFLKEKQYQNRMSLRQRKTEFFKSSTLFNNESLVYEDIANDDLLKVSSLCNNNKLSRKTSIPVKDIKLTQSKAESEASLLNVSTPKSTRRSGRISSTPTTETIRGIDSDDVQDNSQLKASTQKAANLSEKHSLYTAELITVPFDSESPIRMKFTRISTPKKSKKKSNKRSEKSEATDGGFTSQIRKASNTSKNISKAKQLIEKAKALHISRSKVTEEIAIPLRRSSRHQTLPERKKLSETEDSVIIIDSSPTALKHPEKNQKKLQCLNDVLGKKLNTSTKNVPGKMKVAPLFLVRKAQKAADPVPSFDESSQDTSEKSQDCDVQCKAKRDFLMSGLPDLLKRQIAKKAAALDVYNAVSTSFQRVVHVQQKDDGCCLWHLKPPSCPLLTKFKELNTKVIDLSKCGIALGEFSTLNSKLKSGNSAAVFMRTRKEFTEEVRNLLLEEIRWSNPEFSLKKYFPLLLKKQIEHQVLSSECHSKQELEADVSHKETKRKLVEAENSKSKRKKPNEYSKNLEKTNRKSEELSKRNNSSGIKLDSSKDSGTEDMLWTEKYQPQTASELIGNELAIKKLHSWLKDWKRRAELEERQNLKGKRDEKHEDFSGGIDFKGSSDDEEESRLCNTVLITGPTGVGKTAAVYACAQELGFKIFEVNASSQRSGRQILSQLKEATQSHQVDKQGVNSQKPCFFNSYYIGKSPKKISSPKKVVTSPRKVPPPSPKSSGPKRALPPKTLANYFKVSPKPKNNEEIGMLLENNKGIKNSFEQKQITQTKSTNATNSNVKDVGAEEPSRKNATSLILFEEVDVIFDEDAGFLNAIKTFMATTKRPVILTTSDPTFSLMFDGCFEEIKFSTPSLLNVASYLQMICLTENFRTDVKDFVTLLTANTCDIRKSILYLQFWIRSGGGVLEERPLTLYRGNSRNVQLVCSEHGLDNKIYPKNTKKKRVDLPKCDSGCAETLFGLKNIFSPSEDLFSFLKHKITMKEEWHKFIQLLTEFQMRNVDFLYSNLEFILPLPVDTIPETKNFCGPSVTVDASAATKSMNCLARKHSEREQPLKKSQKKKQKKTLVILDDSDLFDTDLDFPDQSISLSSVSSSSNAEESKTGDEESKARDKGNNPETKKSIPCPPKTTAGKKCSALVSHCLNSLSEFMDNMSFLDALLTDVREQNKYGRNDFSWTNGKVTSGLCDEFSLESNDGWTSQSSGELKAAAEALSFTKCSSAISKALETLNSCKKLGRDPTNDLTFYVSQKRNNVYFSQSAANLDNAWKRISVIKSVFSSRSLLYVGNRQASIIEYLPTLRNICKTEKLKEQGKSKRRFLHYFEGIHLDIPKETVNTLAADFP
# Transient receptor potential cation channel subfamily V member 1 (Homo sapiens), sequence (Q8NER1 whole entry, looked up): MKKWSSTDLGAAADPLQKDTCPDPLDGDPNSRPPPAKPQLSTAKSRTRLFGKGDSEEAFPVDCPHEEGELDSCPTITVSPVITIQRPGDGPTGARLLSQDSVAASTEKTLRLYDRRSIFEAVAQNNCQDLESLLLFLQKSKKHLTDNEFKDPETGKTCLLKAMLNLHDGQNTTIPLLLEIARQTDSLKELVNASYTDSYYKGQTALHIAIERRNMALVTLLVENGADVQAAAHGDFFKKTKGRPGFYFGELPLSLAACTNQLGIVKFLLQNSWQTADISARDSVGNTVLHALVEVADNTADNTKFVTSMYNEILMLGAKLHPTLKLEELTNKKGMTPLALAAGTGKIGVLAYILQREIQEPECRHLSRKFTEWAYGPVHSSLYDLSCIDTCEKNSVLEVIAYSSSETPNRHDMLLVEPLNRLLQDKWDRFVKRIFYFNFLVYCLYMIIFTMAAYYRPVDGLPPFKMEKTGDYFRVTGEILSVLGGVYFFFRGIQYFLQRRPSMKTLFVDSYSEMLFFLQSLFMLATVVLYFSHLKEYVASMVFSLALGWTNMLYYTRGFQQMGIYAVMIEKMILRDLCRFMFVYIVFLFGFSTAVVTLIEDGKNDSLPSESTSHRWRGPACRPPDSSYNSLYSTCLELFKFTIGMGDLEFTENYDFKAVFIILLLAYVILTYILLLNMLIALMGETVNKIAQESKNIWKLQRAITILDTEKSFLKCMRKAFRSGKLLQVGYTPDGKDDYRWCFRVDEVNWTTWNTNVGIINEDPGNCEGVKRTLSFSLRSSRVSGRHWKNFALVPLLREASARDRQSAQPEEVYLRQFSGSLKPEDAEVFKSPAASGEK
# D(1A) dopamine receptor (Homo sapiens), sequence (P21728 whole entry, looked up): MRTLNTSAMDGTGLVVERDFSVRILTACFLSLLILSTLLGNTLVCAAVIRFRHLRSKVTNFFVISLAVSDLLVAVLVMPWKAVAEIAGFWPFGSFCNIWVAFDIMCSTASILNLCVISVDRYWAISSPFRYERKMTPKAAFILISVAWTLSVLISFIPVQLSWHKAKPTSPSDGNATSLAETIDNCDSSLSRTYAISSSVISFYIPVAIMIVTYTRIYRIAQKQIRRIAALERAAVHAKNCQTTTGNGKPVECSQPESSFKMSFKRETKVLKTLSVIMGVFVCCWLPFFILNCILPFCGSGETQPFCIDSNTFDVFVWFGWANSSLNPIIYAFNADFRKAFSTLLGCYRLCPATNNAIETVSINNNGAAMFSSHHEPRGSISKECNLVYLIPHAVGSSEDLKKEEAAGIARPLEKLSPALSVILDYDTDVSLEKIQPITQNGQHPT
Compound,outcome [1],outcome [2],Potency [3],Potency [4],Potency [5],Potency [6],Potency [7],activation [8]
NCCS(=O)O,inactive,inactive,inactive,inactive,inactive,inactive,inactive,1.19%
COc1ccc2c(c1)c(CC(=O)O)c(C)n2C(=O)c1ccccc1,inactive,inactive,inactive,inactive,inactive,inactive,inactive,0.812%
CCOC(=O)C12CC1/C(=N/O)c1ccccc1O2 (configuration not stated),inactive,inactive,inactive,inactive,inactive,inactive,inactive,-3.94%
Nn1nnc2ccccc21,inactive,inactive,inactive,inactive,inactive,inactive,inactive,1.12%
NC(N)=NC(N)=Nc1cccc(Cl)c1,inactive,inactive,inactive,inactive,inactive,inactive,inactive,1.62%
CCN(CC)CCOC(=O)c1cc(Cl)c(N)cc1OC,inactive,inactive,inactive,inactive,inactive,inactive,inactive,1.5%
N[C@@H](Cc1ccc(O)c(I)c1)C(=O)O,inactive,inactive,inactive,inactive,inactive,inactive,inactive,1.19%
O=C(O)Cc1c[nH]c2ccc(O)cc12,inactive,inactive,inactive,inactive,inactive,inactive,inactive,-0.188%
CC1=C(C(=O)O)N2C(=O)[C@@H](NC(=O)C(N)C3=CCC=CC3)[C@H]2SC1 (some centres not stated),inactive,inactive,inactive,inactive,inactive,inactive,inactive,
O=C(O)C1CCCNC1 (configuration not stated),inactive,inactive,inactive,2.31 µM (active),inactive,inactive,inactive,0.625%
C#CC(N)CCC(=O)O (configuration not stated),inactive,inactive,inactive,inactive,inactive,inactive,inactive,0.625%
CCCCCC[C@@H]([C@@H](C)O)n1cnc2c(N)ncnc21,inactive,inactive,inactive,inactive,inactive,inactive,inactive,0.875%
CCCCCCCCCCCCCCSCC(=O)O,inactive,inactive,inactive,inactive,inactive,inactive,inactive,0.688%
N[C@@H](CS(=O)O)C(=O)O,inactive,inactive,inactive,inactive,inactive,inactive,inactive,0.688%
COc1cc(/C=C(\C#N)C(=O)c2ccc(O)c(O)c2)cc(I)c1O,inactive,inactive,14.1 µM (active),3.66 µM (active),inactive,inactive,inactive,53.1% (active)
O=C(O)C1=CCCN(CCON=C(c2ccccc2)c2ccccc2)C1,inactive,inactive,inactive,inactive,inactive,inactive,inactive,-3%
NCCCCN=C(N)N,inactive,inactive,inactive,inactive,inactive,inactive,inactive,0.812%
NC(C(=O)N[C@@H]1C(=O)N2C(C(=O)O)=C(Cl)CS[C@H]12)c1ccccc1 (some centres not stated),inactive,inactive,inactive,inactive,inactive,inactive,inactive,0.938%
CNc1ncnc2c1ncn2[C@H]1C[C@H](OP(=O)(O)O)[C@@H](COP(=O)(O)O)O1,inactive,inactive,inactive,inactive,inactive,inactive,inactive,1.25%
COc1ccc(-c2ccc(N)[n+](CCCC(=O)O)n2)cc1,inactive,inactive,inactive,inactive,inactive,inactive,inactive,1%
CC(C)C[C@H](NC(=O)C1OC1C(=O)O)C(=O)NCCCCN=C(N)N (some centres not stated),inactive,inactive,inactive,inactive,inactive,inactive,inactive,0%
C[C@@]1(C2CCCC2)Cc2cc(OCC(=O)O)c(Cl)c(Cl)c2C1=O,inactive,inactive,inactive,inactive,inactive,inactive,inactive,1.25%
Nc1nc2[nH]c(=O)cnc2c(=O)[nH]1,inactive,inactive,inactive,inactive,inactive,inactive,inactive,0.312%
NC1(C(=O)O)CC1,inactive,inactive,inactive,inactive,inactive,inactive,inactive,0.688%
CC(C)Cn1c(=O)n(C)c(=O)c2[nH]cnc21,inactive,inactive,inactive,inactive,inactive,inactive,inactive,0.875%
O=C(O)Cc1ccc(O)c(O)c1,inactive,inactive,inactive,inactive,inactive,inactive,inactive,0.938%
